TGFb SMAD3 inh: qHTS for Inhibitors of TGF-b. 1.2% of 410,000 active. AID 588855, 2011. Potency, µM (highest dose often 46.1 µM), inactives show at the highest dose activity, negative = inhibition, most hits filed as inhibitors. HepG2 CAGA-GFP TGF-b/SMAD3 reporter, GFP fluorescence, 18 h; TGF-beta stimulated, 500 pg/mL final; also: % is scaled to controls: 0 for no effect and ±100 for the full control effect; nearly all actives have a fitted effect of over 65% in size
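Read-out: total well GFP (ex488/em500-530) summed from mean per-cell fluorescence. Cells: HEPG2 CAGA-GFP, 1% FBS DMEM, 18 h at 37 degrees C with 500 pg/mL final TGF-beta. Unstimulated wells served as the full-inhibition control; stimulated DMSO wells = 0%.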
S2 tox: Viability Counterscreen for Primary qHTS for Inhibitors of ATXN expression | S2 cells (HEK-293 line with an ATXN2-luciferase reporter) viability, CellTiter-Fluor protease fluorescence, 24 h | Potency, µM (top dose mostly 56.7 µM), hits mostly cytotoxic | 0.49% of 400,000 active; also: nearly all actives have a fitted effect of over 40% in size
HepG2 viability: qHTS for Inhibitors of TGF-b: Cytotox Counterscreen | Potency, µM (highest dose often 46.1 µM), for inactives: at the top dose activity change, negative = cytotoxicity, usual class: cytotoxic | HepG2 CAGA-GFP viability, ATP luminescence, 18 h | 0.76% of 410,000 active | AID 588856, 2011
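HepG2 CAGA-GFP cells (1000/well, DMEM with 1% FBS) received compound, then TGF-beta at 500 pg/mL final, and were incubated 18 hours at 37 degrees C. Viability was read by CellTiter-Glo luminescence. Media-only wells were set as complete cell-killing and DMSO as no toxicity.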
HT1080-NT tox: qHTS for induction of synthetic lethality in tumor cells producing 2HG: qHTS for the HT-1080-NT fibrosarcoma cell line; HT-1080-NT fibrosarcoma viability, CellTiter-Glo ATP luminescence, 48 h; Potency, µM (doses to about 46.1 µM), inactives show at the highest dose activity, negative = less viability, hits mostly cytotoxic; 1.6% of 360,000 active; AID 686970, 2013;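 also: NT is the 2HG producing partner of a matched IDH1 knockdown line; 0% = DMSO-treated cells and -100% = media-only wells without cells; nearly all actives have a fitted effect of over 55% in size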
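750 cells/well, RPMI + 5% FBS; 2 h settle, compound pin-transfer, 48 h at 37 degrees C. CellTiter-Glo 10 min RT, luminescence. Normalized to DMSO and media-only wells.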
ATXN2 expr inh: Primary qHTS for Inhibitors of ATXN expression; HEK-293 ATXN2-luciferase reporter, luminescence, 24 h; Potency, µM (doses to about 57 µM), for the others: at the highest dose activity change, negative = inhibition, hits mostly inhibitors; 0.72% of 360,000 active; AID 1745845, 2022; also: % is scaled to controls: 0 for no effect and ±100 for the full control effect; nearly all actives have a fitted effect of over 55% in size
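ATXN2-luciferase reporter cells (luciferase flanked by upstream and downstream ATXN2 gene portions) were treated 24 h at 37 °C with compounds at up to 57 uM. SteadyGlo luminescence gave expression; GF-AFC fluorescence gave viability.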
HT1080 IDH1KD tx: qHTS for induction of synthetic lethality in tumor cells producing 2HG: qHTS for the HT-1080-IDH1KD cell line | HT-1080 IDH1 knockdown viability, ATP luminescence, 48 h | Potency, µM (top dose mostly 46.1 µM), for inactives: top-dose activity, negative = toxicity, most hits filed as cytotoxic | 2% of 360,000 active;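 also: 0% = DMSO wells and -100% = cell-free medium wells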
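% activity derives from luminescence (CellTiter-Glo), normalised to DMSO and no-cell wells. HT-1080-IDH1KD cells, 750/well, had 48 h compound exposure at 37 °C.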
Starred values were filed as active, the others as inactive; i = inactive; ? = inconclusive; . = no result shown. Only some compounds are listed: those with a hit (about 3.8% of all), similar ones and a draw of the others. Calls follow the shape of the dose curve; as a rule, active = well fitted curve in the direction sought with a large enough effect; inconclusive = small, poorly fitted or top-dose-only effect, or another doubt; inactive = no such curve, though single readings can be large; an effect the other way counts as inactive or inconclusive. Potency is read from the fitted curve at half-maximal effect.

SMILES | TGFb SMAD3 inh | S2 tox | HepG2 viability | HT1080-NT tox | ATXN2 expr inh | HT1080 IDH1KD tx
COc1cccc(/C=N/NC(=S)NCCc2ccccc2)c1 | 25µM* | i | -11% | -29% | -17% | ?
Cc1cc(=O)oc2cc(OCC(=O)N/N=C/c3ccccc3O)ccc12 | 11% | i | -9% | -26% | -6% | -11%
COC(=O)c1cc2oc3ccccc3c2n1Cc1nc(-c2cccc(Cl)c2)oc1C | -12% | i | -61% | . | 5% | .
Cc1ccc(-c2noc(CNC(=O)COc3cc(C)c(Br)c(C)c3)n2)cc1 | ? | . | -15% | . | . | .
O=C1c2cccc3cc([N+](=O)[O-])cc(c23)C(=O)N1CCN1CCCC1 | 5µM* | i | -41% | ? | ? | 2.3µM*
Cc1ccc(-c2csc3ncnc(Sc4nnc(CN5CCCCCC5=O)o4)c23)cc1 | 0% | . | -100% | 0% | 28µM* | -11%
COc1ccc2nc(SCC(=O)N3CC(=O)Nc4ccccc43)c(C#N)cc2c1 | 6% | i | -10% | ? | ? | ?
COc1ccc(OC)c(Nc2nc(NCc3ccco3)c3ccccc3n2)c1 | ? | . | -53% | 21µM* | 32µM* | ?
O=C(Nc1ccccc1N1CCCCC1)c1ccc(Cl)c([N+](=O)[O-])c1 | 0% | i | 0% | ? | -21% | ?
CC[C@]12c3[nH]c4ccc(Cl)cc4c3CCN1C(=O)[C@@H](CC(=O)NCc1ccc(OC)c(OC)c1)C[C@@H]2C(=O)N1CCN(C(=O)C2CC2)CC1 | -23% | i | -6% | -3% | -4% | -6%
CSc1nc(C2CC2)cc(-c2cccs2)c1C#N | 5.6µM* | i | -34% | 32µM* | -2% | ?
Cc1ccc(NC(=O)c2cc(-c3cccs3)nc3ccccc23)c(C)c1 | -31% | i | -19% | . | -9% | .
COC(=O)c1sccc1S(=O)(=O)N(CC(=O)NCc1ccc(F)cc1)c1ccc(Cl)cc1 | ? | ? | -4% | . | -2% | .
Cc1cccc(Nc2nc(N)nc(-c3oc4ccccc4c3C)n2)c1 | -28% | ? | -26% | ? | 65% | ?
CCOC(=O)N=S(N)(=O)c1ccccc1 (stereo not drawn) | 21% | i | -1% | 8% | 3% | -1%
CCn1c(=O)n(CC)c2cc(S(=O)(=O)N3CCc4ccccc43)ccc21 | -2% | i | -36% | 10µM* | ? | ?
Cc1ccc(S(=O)(=O)Nc2ccccc2/C=N/c2nc3ccccc3n2C(C)C)cc1 | ? | . | -29% | 18µM* | -3% | 15µM*
COc1ccc(C=O)cc1COc1ccc2c(c1)OCO2 | 5% | i | -3% | ? | 74% | 23µM*
O=C(O)Cn1cc(C(=O)c2ccco2)c2ccccc21 | 1% | i | -15% | 11% | 6% | 17%
COC(=O)c1cccc(-n2sc3ccccc3c2=O)c1 | ? | ? | -34% | -21% | -7% | -18%
O=C(CCS(=O)(=O)c1nc(-c2cccs2)cc(C(F)(F)F)n1)Nc1ccc(F)c(Cl)c1 | 20µM* | . | 11µM* | . | . | .
CCOc1ccc(-n2c(C)c(C(=O)OC)c3cc(O)ccc32)cc1 | 8% | i | 15% | -5% | -11% | -1%
Cc1cnc(SCC2CCCO2)nc1C1CCCN(C(=O)c2ccc(S(N)(=O)=O)cc2)C1 (stereo not drawn) | . | i | . | . | . | .
O=C(NNC1=C(C(=O)C(F)(F)F)CCC1)c1cccc(O)c1 | -16% | i | -12% | ? | -30% | 18µM*
O=C(O)c1ccc(-n2ncc(Cl)c(Cl)c2=O)cc1 | -3% | ? | -2% | 5.8µM* | . | 18µM*
SMILES | TGFb SMAD3 inh | S2 tox | HepG2 viability | HT1080-NT tox | ATXN2 expr inh | HT1080 IDH1KD tx
COc1ccc2nc(C)cc(Nc3ccccc3O)c2c1 | ? | ? | -26% | -10% | . | -8%
CCc1ccc(C2c3c(-c4cc(C)ccc4O)n[nH]c3C(=O)N2Cc2cccnc2)cc1 (stereo not drawn) | ? | . | 20µM* | . | ? | .
COc1ccc(/C=C/C(=O)N2CCc3c(cnc(C)c3CNS(=O)(=O)c3cccs3)C2)cc1 | . | i | . | . | . | .
COc1cc2c(c(OC)c1OC)-c1ccc(SC)c(=O)cc1C(NC(=O)c1ccccc1)CC2 (stereo not drawn) | ? | ? | 1% | ? | 12% | ?
Cc1nc2c(Br)cc(Br)cc2c(=O)n1-c1ccccc1NC1OCC(O)C(O)C1O (stereo not drawn) | 6% | i | 1.6µM* | -3% | ? | -14%
O=C1CCN(CCc2ccccc2)CCN1[C@H](COc1ccccc1)c1ccccc1 | 10µM* | ? | -27% | -3% | -19% | -10%
O=[N+]([O-])c1ccc(COc2ccc(-c3[nH]ncc3-c3ccccc3)c(O)c2)cc1 | ? | ? | -65% | ? | -39% | ?
Cc1ccc(NC2=C(N3CCCCC3)C(=O)c3ccccc3C2=O)cc1 | ? | ? | -45% | ? | ? | ?
CCOc1ccc(CNC(=O)c2ccc3c(c2)nc2n3CCCCC2)cc1 | ? | . | 2% | . | . | .
COc1ccc(-c2cnc3c(NC=O)cc(-c4cccc(NS(C)(=O)=O)c4)cn23)cc1OC | ? | ? | -1% | 2.3µM* | ? | 4.6µM*
Cc1ccc(NC(=O)Cn2cc(C=O)c3ccccc32)cc1 | 7.9µM* | i | -29% | -15% | -9% | 0%
COc1cc2c(cc1OC)CN(CCC(=O)c1ccc(Br)cc1)CC2 | ? | i | -27% | 26µM* | . | 23µM*
COc1c(C)cc(C(O)c2ncc(-c3ccc(C(F)(F)F)cc3)[nH]2)cc1C (stereo not drawn) | ? | i | -46% | ? | -9% | 16µM*
CC(C)C(=O)NC(c1ccco1)c1ccc2cccnc2c1O (stereo not drawn) | -23% | ? | -18% | 4.1µM* | ? | ?

Screening results deposited in PubChem BioAssay by National Center for Advancing Translational Sciences (NCATS).
